About 150 (0.052%) of roughly 290,000 compounds were called active. Shown is part of a subset that was picked to be rich in actives. Potency and affinity values are given separately. Values without a mark were called inactive.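 The calls were made as follows: active = inhibition of at least 50% with at least 30 cells and total cytoplasm GFP at most 10,000,000; inconclusive = under 30 cells or total GFP of 10,000,000 plus; inactive = the rest.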

For the assay, the target named is G-protein coupled receptor 35 (Homo sapiens) (UniProt Q9HC97). Briefly: inhibition of zaprinast-stimulated GPR35 beta-arrestin translocation – imaging, U2OS, beta-arrestin-GFP, zaprinast agonist, primary screen (AID 2058). The conditions noted are these: zaprinast antagonism, at 10 µM, active compounds read high.
G-protein coupled receptor 35 (Homo sapiens), sequence (Q9HC97 whole entry, looked up): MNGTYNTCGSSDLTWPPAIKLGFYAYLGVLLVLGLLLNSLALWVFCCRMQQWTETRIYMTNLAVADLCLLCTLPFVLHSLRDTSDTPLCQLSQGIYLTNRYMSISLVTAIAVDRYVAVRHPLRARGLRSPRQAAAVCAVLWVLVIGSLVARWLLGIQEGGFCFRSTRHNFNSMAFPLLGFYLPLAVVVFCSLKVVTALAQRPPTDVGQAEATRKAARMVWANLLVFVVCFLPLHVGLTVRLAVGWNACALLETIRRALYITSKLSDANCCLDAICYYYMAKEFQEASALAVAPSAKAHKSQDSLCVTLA
As for `CCCNS(=O)(=O)c1ccc(OCC(=O)N2CCN(C)CC2)cc1`, the inhibition (in general, the relative decrease from the control value, in per cent) was 3.2%.

For the molecule `COc1cccc(-c2nn(Cc3ccccc3)cc2C(=O)O)c1`, the inhibition was 21.1%.

Regarding `CCOc1ccc(Cl)cc1CNCCc1ccc(F)cc1`, the inhibition is -1.9%.

For `CCCCNC(=O)NC(C(N)=O)P(=O)(OCC)OCC` (stereo not given), the inhibition is -6.8%.

`CN1/C(=C\C=C2C(=O)NC(=O)NC2=O)C(C)(C)c2ccccc21`: the inhibition is 1.5%.

Take `Clc1ccc(NC2=NCCCS2)cc1Cl`: the inhibition is -7.1%.

As for `Cc1ccc(C(=O)Nc2ccc(-n3ccnc3P(=O)(O)c3ccccc3)cc2)cc1`, the inhibition is -2.7%.

Consider `COc1cccc(CN2CCCCC2c2cccnc2)c1` (stereo not given), for which the inhibition was 11.2%.

`c1ccc2c(c1)[nH]c1cnccc12`: the inhibition was -1.7%.

Turning to `Cc1nccc2c1[nH]c1ccccc12`, the inhibition was 2.3%.

Take `CN1/C(=C\C=C\C2=[N+](C)c3ccc4ccccc4c3C2(C)C)C(C)(C)c2ccccc21`: the inhibition is 111% (active).

Turning to `Cc1c2ccncc2c(C)c2c1[nH]c1ccccc12`, the inhibition was 57.9% (active).

Turning to `COc1ccc(NC(=O)c2cn(CCC#N)nc2-c2cccc(Br)c2)cc1`, the inhibition was -0.5%.

`COc1cccc(C2CC3C(=O)C=CC2N3Cc2ccccc2)c1` (stereo not given): the inhibition was 58.2% (active).

With `CN1/C(=C\C=Nc2ccccc2)C(C)(C)c2ccccc21`, the inhibition is -7.9%.

(Values after PubChem BioAssay AID2058 (Sanford-Burnham Center for Chemical Genomics, 2009).)
